In PubChem BioAssay AID411 (National Center for Advancing Translational Sciences (NCATS), 2006):
The whole screen tested about 72,000 compounds, of which about 1,600 (2.2%) were called active. Calls come from the whole dose curve; as a rule, active = well fitted inhibition curve with a large enough effect; inconclusive = small, poorly fitted or top-dose-only effect; inactive = flat fitted curve, though single readings scatter. The sample as a whole holds a higher share of actives than the screen did.

The compounds below were run against Luciferin 4-monooxygenase (Photinus pyralis) (UniProt P08659) (assay: qHTS Assay for Inhibitors of Firefly Luciferase). Conditions: purified firefly luciferase, luminescence, 8 min; series mostly up to 57.1 µM.
Sequence of Luciferin 4-monooxygenase (Photinus pyralis) (P08659 whole entry, looked up): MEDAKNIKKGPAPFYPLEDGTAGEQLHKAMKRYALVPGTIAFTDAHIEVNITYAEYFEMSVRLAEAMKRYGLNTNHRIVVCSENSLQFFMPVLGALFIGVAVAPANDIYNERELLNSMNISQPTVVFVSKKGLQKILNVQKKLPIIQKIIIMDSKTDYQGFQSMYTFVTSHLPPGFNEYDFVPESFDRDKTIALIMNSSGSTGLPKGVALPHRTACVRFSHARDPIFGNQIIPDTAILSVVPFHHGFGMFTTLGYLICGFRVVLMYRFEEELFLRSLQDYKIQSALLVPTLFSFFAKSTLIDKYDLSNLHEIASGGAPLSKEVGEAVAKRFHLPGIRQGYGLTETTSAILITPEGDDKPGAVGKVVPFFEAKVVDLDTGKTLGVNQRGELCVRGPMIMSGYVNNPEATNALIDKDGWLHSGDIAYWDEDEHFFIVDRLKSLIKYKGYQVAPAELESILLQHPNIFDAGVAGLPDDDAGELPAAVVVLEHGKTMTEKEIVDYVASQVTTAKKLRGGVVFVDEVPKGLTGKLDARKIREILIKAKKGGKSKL
In short: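 Luminescence read-out after 8 min at room temperature; enzyme reaction used luciferin plus 10 uM ATP (linear range) in imidazole buffer pH 7.2 with KCl, MgCl2, Tween 20 and BSA. Each sample was run as a titration.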
% is set by controls: 0 for no effect and ±100 for the full control effect; potency is the fitted concentration of half-maximal effect.
Note: nearly all actives have a fitted effect of over 40% in size.

Potency, inactive:
Oc1ccc(-c2csc(Nc3cccnc3)n2)cc1
COc1ccc(N2CCN(C(=O)CSc3nc4cc(OC)c(OC)cc4cc3C#N)CC2)cc1
Cc1nn(Cc2ccccc2)c(Cl)c1C(=O)OC1CCOC1=O (stereo not given)
CCOC(=O)c1cc2cc(-c3c(C(=O)OCC)oc4cc(O)cc(O)c4c3=O)ccc2o1
CCc1ccc(-c2nnn(Cc3nn[nH]n3)n2)cc1
CN(C(=O)c1ccno1)c1nnc(-c2cccnc2)s1
O=C(C1CCN(S(=O)(=O)Cc2ccccc2)CC1)N1CCCc2ccccc21
Clc1ccc(Nc2nc(-c3cccs3)cs2)nc1
O=C(NCc1cn2ccsc2n1)Nc1ccc(Cl)cc1
COc1ccccc1N1CCN(C(=O)c2cc(-c3ccc(Br)cc3)on2)CC1
Cc1ccc(-c2noc(CCC(=O)Nc3ccccc3N3CCN(C)CC3)n2)cc1
CCOC(=O)C1CCCCN1Cc1ccc(OC)c(OC)c1OC (stereo not given)
Brc1cccc(-c2nnc3n2CCC3)c1
O=C(CCN1C(=O)c2ccncc2C1=O)Nc1ccc2c(c1)OCCO2
CC(=NCC1CCCO1)c1c(O)[nH]c(=O)[nH]c1=O (stereo not given)
Cc1ccc(F)cc1NC(=O)c1ccc2c(c1)OCO2
Cn1c2c(c(=O)n(C)c1=O)CN(Cc1ccco1)CN2
COc1ccc2occ(C(=O)c3ccc(N=C(C)N(C)C)cc3)c2c1
CCCOC(=O)c1[nH]c2c(c1C)C(=O)CC(c1cc(OC)c(OC)c(OC)c1)C2 (stereo not given)
CCOc1ccc2nc(N3CCCN(C(=O)Nc4ccccc4C)CC3)c(C#N)cc2c1
Cc1cc(=O)n2c3c(cccc13)CCC2
O=C(CSc1nc2c(cnn2-c2ccc(F)cc2)c(=O)[nH]1)N1CCCCCC1
CNC(=O)NCCN1CCCC1=O
O=S1(=O)CCN2C(=N1)SC1=C2CCN(Cc2ccccc2)C1
COC(=O)c1ccc(NC(=O)C(C)N2C(=O)c3ccccc3C2=O)cc1 (stereo not given)
Cc1noc(C)c1C(=O)Nc1ccccn1
CCOc1ccc(C(=O)Nc2ccncc2)cc1
COc1ccc(OC)c([C@H](O)CNC(=O)CN)c1
Cc1c(NC(=O)Nc2ccccc2Cl)sc(=S)n1C
N#Cc1c2c(c(-c3ccccc3)[nH]c1=O)CCCC2
CCOC(=O)CCc1c(C)c(C#N)c2[nH]c3ccccc3n2c1=O
CCCCCC(=O)Nc1ccc2oc(-c3ccncc3)nc2c1
CCCN1C2=C(C(=O)CCC2)C(c2ccc(O)c(Br)c2)C2=C1CCCC2=O
O=C(Oc1cccnc1)c1cc2ccccc2oc1=O
Cc1ccc(C(=O)Nc2ccc3c(c2)OCO3)cc1S(=O)(=O)N1CCCCC1
CCOc1ccc(NCCC(=O)c2ccc3c(c2)OCO3)cc1
COc1cc(OC)c(C(=O)NC2CCCCCC2)cc1OC
CN(C(=O)COc1ccccc1)c1nnc(-c2ccncc2)s1
Cn1c(=O)n(C)c2cc(C(=O)Nc3ccc4c(c3)OCO4)ccc21
Cc1ccc(S(=O)(=O)NCc2cn3ccsc3n2)c(C)c1
CCCCOc1ccc(-c2ncc(C(=O)OCC)c(N)n2)cc1
CN=C1SC(C(=O)O)CC(=O)N1C (stereo not given)
CCCOc1ccc(/C(O)=C2/C(=O)C(=O)N(CCN(C)C)C2c2ccc(OC)c(OC)c2)cc1 (stereo not given)
COC(=O)COc1ccc2oc(=O)cc(C)c2c1
CCOC(=O)Cc1csc(NC(=O)C(C)(C)C)n1
O=C(COc1ccc2oc3c(c2c1)CCCC3)Nc1ccccn1
O=C(CS(=O)(=O)Cc1ccccc1)NCC1CCCO1 (stereo not given)
Cc1cc(Cl)c(S(=O)(=O)NCC2CCCO2)cc1OCC(N)=O (stereo not given)

Potency, active:
CCN1C(=O)/C(=C2\SC(N3CCCCC3)=NC2=O)c2ccccc21 6.31 µM
O=C(OC1CCOC1=O)c1ccc(-c2nc3ccccc3s2)s1 (stereo not given) 2.51 µM
CCc1ccc2oc(-c3ccc(N)cc3)nc2c1 2 µM
CCCCSc1nnc(-c2ccc(C)cc2)o1 15.8 µM
Cc1ccc(NC(=O)c2cc(-c3ccc(C)o3)nc3ccccc23)nc1 12.6 µM
Cc1ccsc1C(=O)OCC(=O)c1cc(C)n(CC2CCCO2)c1C (stereo not given) 1 µM
C/C(=C\C(=O)c1ccccc1)Nc1cccc(O)c1 7.94 µM
Cc1ccnc(-n2sc3ccccc3c2=O)n1 20 µM
CCOC(=O)c1nc(-c2ccc3c(c2)OCO3)[nH]c1C 15.8 µM
Fc1ccc2nc(N3CCCCC3)sc2c1 25.1 µM
O=c1c2c(nc3n1CCCCC3)sc1c(O)cccc12 15.8 µM
Cc1nnc(SCc2ccc(C(=O)c3ccc(Cl)cc3)o2)n1-c1ccccc1 12.6 µM
Cc1nn(C(=O)c2ccoc2C)c(N)c1-c1ccccc1 25.1 µM
COc1ccccc1-c1cc(C(=O)N2CCCCC2)no1 25.1 µM
COc1ccc(-c2nnc(SCC(=O)c3cccs3)o2)c(OC)c1 12.6 µM
CN(C(=O)c1ccccn1)c1nnc(-c2ccccn2)s1 10 µM

Activity change, negative = inhibition, inactive:
CC[C@H](c1ccccc1)c1cc(C(C)(C)C)cc(C(C)(C)C)c1O 2.75% [at 11.4 µM]
Cc1c(O)c(Br)c(C)c(O)c1Br (tested in a mixture with another compound) -10.4% [at 11.4 µM]
c1ccc(CNc2ncncc2-c2cccnc2)cc1 -1.06% [at 2.29 µM]
CN1CCC2(CC1)CCN(S(=O)(=O)c1ccccc1)CC2 1.62% [at 11.4 µM]
O=C(O)CS(=O)c1ccc2c3c(cccc13)C(=O)c1ccccc1-2 (stereo not given) -1.48% [at 11.4 µM]
COc1ccc(Oc2ncc3nc(-c4ccc(F)cc4)c(=O)n(C)c3n2)cc1 0.178% [at 11.4 µM]
